Holding throughout (assay): NCI-60 one-dose screen, 48 h (100 = growth as untreated, 0 = no growth, -100 = all killed)
One experiment concerns HCT-15 colon. As to conditions: 10 µM unless noted.
The subject of the next experiment is HT29 colon. The note with it: 10 µM unless noted.
Another experiment deals with SNB-75 CNS. As to conditions: 10 µM unless noted.
The test system of a further experiment is SNB-19 CNS. As to conditions: 10 µM unless noted.
The next experiment concerns PC-3 prostate. As to conditions: 10 µM unless noted.
The subject of the next experiment is UACC-62 melanoma. The note with it: 10 µM unless noted.
The subject of another experiment is LOX IMVI melanoma. As to conditions: 10 µM.
The subject of the next experiment is SK-MEL-28 melanoma. As to conditions: 10 µM unless noted.
Another experiment deals with SK-MEL-2 melanoma. As to conditions: 10 µM unless noted.
For a further experiment, the system named is EKVX NSCLC. The note with it: 10 µM unless noted.
A further experiment concerns SN12C renal. The note with it: 10 µM unless noted.
The next experiment has as its system UO-31 renal. The note with it: 10 µM unless noted.
The subject of a further experiment is TK-10 renal. The note with it: 10 µM unless noted.
Another experiment relates to ACHN renal. As to conditions: 10 µM unless noted.
The test system of another experiment is CAKI-1 renal. The note with it: 10 µM unless noted.
A further experiment concerns A498 renal. As to conditions: 10 µM unless noted.
Another experiment deals with CCRF-CEM leukemia. The note with it: 10 µM unless noted.
A further experiment concerns MOLT-4 leukemia. As to conditions: 10 µM unless noted.
A further experiment deals with SK-MEL-5 melanoma. The note with it: 10 µM unless noted.
For another experiment, the system named is U251 CNS. As to conditions: 10 µM unless noted.

The panel holds about 83,000 compounds, 20% with a hit somewhere; the sample as a whole holds those more often.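 Compound tested at a single concentration for 48 hours in 96-well plates; a percent growth value below 10 was scored as active.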 Values without a mark were called inactive. Active and inactive are the calls of the source.

As for `CCC(C)C1CCC(O)CC1` (centres undefined), the growth is 104% in the experiment with HCT-15 colon; 105% in the experiment on HT29 colon; 91.7% in the experiment with SNB-75 CNS; 112% in the experiment on SNB-19 CNS; 100% with PC-3 prostate; 104% in the experiment on UACC-62 melanoma. In addition, the growth in the experiment on LOX IMVI melanoma was 101%; in the experiment on SK-MEL-28 melanoma, 106%; in the experiment on SK-MEL-2 melanoma, 104%; in the experiment with EKVX NSCLC it was 113%; with SN12C renal it was 108%; with UO-31 renal, 90.7%. Besides, the growth with TK-10 renal was 103%; with ACHN renal it was 105%; in the experiment on CAKI-1 renal it was 96.6%; in the experiment with A498 renal it was 103%; in the experiment with CCRF-CEM leukemia, 125%; with MOLT-4 leukemia, 104%.
On to `NC(=S)c1c(N)n(C2OC(CO)C(O)C2O)c2ncnc(N)c12` (centres undefined), for which the growth in the experiment with HCT-15 colon is 3.4% (active); in the experiment on HT29 colon, 5.09% (active); with SNB-75 CNS, -8.18% (active); in the experiment with SNB-19 CNS, 14.9%; in the experiment with PC-3 prostate it was -10.1% (active); with SK-MEL-5 melanoma, -77.5% (active). Also, the growth with UACC-62 melanoma was -73.7% (active); in the experiment with LOX IMVI melanoma it was -3.22% (active); in the experiment on SK-MEL-28 melanoma, -46.8% (active); in the experiment with EKVX NSCLC, -27.4% (active); in the experiment on SN12C renal, 15%; with UO-31 renal, -40% (active). Moreover, the growth was -4.54% (active) in the experiment on TK-10 renal, 11.3% in the experiment with ACHN renal and -55.6% (active) in the experiment on A498 renal.
As for `CC(=O)N(C)N=Nc1ccc(C)cc1`, the growth in the experiment with HCT-15 colon was 107%; with HT29 colon it was 116%; with SNB-75 CNS, 93.2%; in the experiment with SNB-19 CNS, 101%; with SK-MEL-5 melanoma it was 103%; with UACC-62 melanoma, 101%. Moreover, the growth in the experiment on LOX IMVI melanoma is 98.1%; with SK-MEL-28 melanoma, 116%; in the experiment with SK-MEL-2 melanoma it was 101%; in the experiment on EKVX NSCLC, 101%; in the experiment on SN12C renal, 100%; with UO-31 renal, 81.6%. Besides, the growth in the experiment on TK-10 renal was 92.7%; in the experiment on CAKI-1 renal it was 98.6%; in the experiment with A498 renal, 100%; in the experiment with CCRF-CEM leukemia, 95.6%; with MOLT-4 leukemia, 112%.
In the case of `NC(=S)N/N=C/c1ccc(OC(=O)COc2ccc(Cl)cc2)cn1`, the growth in the experiment with HCT-15 colon was 70.6%; with HT29 colon it was 79.3%; in the experiment on SNB-75 CNS it was 44.9%; in the experiment with SNB-19 CNS, 72.9%; in the experiment with PC-3 prostate it was 64.3%; with SK-MEL-5 melanoma, 30.7%. Moreover, the growth is 8.53% (active) in the experiment on UACC-62 melanoma; 23.8% with LOX IMVI melanoma; 76.5% in the experiment on SK-MEL-28 melanoma; 62.8% with SK-MEL-2 melanoma; 93.6% in the experiment with EKVX NSCLC; 28.2% in the experiment on SN12C renal. Also, the growth with UO-31 renal was 24.9%; with TK-10 renal, 74.9%; with CAKI-1 renal, 0.332% (active); in the experiment on A498 renal it was 57.3%; in the experiment with CCRF-CEM leukemia it was 18.6%; in the experiment on MOLT-4 leukemia it was 16.5%.
`Ic1cccs1`: the growth with HCT-15 colon was 109%; with HT29 colon, 94.2%; in the experiment on SNB-75 CNS, 105%; in the experiment with SNB-19 CNS, 99.6%; in the experiment with PC-3 prostate, 99.5%; in the experiment on SK-MEL-5 melanoma, 104%. The growth with UACC-62 melanoma is 98.5%; in the experiment with LOX IMVI melanoma it was 96.9%; in the experiment on SK-MEL-28 melanoma it was 111%; in the experiment with SK-MEL-2 melanoma it was 97.9%; with SN12C renal, 98.9%; with UO-31 renal, 90.5%. Moreover, the growth was 95.8% with TK-10 renal; 103% in the experiment with ACHN renal; 101% in the experiment with CAKI-1 renal; 96.5% in the experiment on A498 renal; 96% in the experiment on CCRF-CEM leukemia; 98.9% in the experiment on MOLT-4 leukemia.
Consider `Cc1ccc(NC(=S)N2CCOCC2)cc1C`, for which the growth was 86.2% in the experiment with HCT-15 colon; 114% with HT29 colon; 106% in the experiment with SNB-75 CNS; 94.5% in the experiment on SNB-19 CNS; 104% with PC-3 prostate; 96.5% with SK-MEL-5 melanoma. Moreover, the growth with UACC-62 melanoma was 94%; in the experiment with LOX IMVI melanoma, 82.3%; in the experiment on SK-MEL-28 melanoma, 111%; with SK-MEL-2 melanoma, 100%; with SN12C renal, 99.4%; in the experiment with UO-31 renal, 66.3%. The growth in the experiment on ACHN renal is 99.2%; in the experiment on CAKI-1 renal, 101%; in the experiment with A498 renal it was 105%; with CCRF-CEM leukemia, 109%; in the experiment with MOLT-4 leukemia it was 100%.
For the compound `NC(=O)c1cc2c3ccccc3ccn2c1-c1ccccc1`, the growth in the experiment with HCT-15 colon was 4.13% (active); in the experiment with HT29 colon it was 7.35% (active); in the experiment on SNB-75 CNS it was 59.9%; in the experiment on U251 CNS, 16.1%; with PC-3 prostate, 37.3%; in the experiment with SK-MEL-5 melanoma it was -34.2% (active). Besides, the growth in the experiment on UACC-62 melanoma was 31.7%; in the experiment with LOX IMVI melanoma, 20%; with SK-MEL-28 melanoma, 105%; with SK-MEL-2 melanoma it was -7.59% (active); with EKVX NSCLC, 14.5%; in the experiment with SN12C renal, 28.5%. Also, the growth in the experiment with UO-31 renal was 32.2%; with TK-10 renal, 47.7%; in the experiment with ACHN renal, 23.6%; in the experiment on CAKI-1 renal, -9.87% (active); in the experiment with A498 renal, 34.4%; in the experiment with MOLT-4 leukemia, 7.02% (active).
Regarding `COC1OC(C(O)C(O)CO)C(O)C(O)C1O` (centres undefined), the growth in the experiment with HCT-15 colon was 99.1%; in the experiment with HT29 colon, 100%; in the experiment on SNB-75 CNS, 95.6%; in the experiment with SNB-19 CNS, 105%; in the experiment with PC-3 prostate it was 95.6%; in the experiment with SK-MEL-5 melanoma, 107%. Also, the growth is 102% in the experiment on UACC-62 melanoma; 102% in the experiment with LOX IMVI melanoma; 101% in the experiment with SK-MEL-28 melanoma; 99.5% in the experiment on SK-MEL-2 melanoma; 94.1% with SN12C renal; 97.1% in the experiment on UO-31 renal. In addition, the growth is 107% with TK-10 renal; 101% in the experiment on ACHN renal; 95.6% in the experiment on CAKI-1 renal; 107% in the experiment on A498 renal; 95.4% with CCRF-CEM leukemia; 105% in the experiment with MOLT-4 leukemia.
With `N#C/C(=C\NC(=S)N=Nc1c(O)[nH]c2ccccc12)c1nc2ccccc2s1`, the growth with HCT-15 colon is 101%; in the experiment with HT29 colon it was 106%; in the experiment on SNB-19 CNS, 104%; in the experiment with U251 CNS it was 92.5%; in the experiment with PC-3 prostate, 86.1%; in the experiment with SK-MEL-5 melanoma it was 94.9%. Further, the growth with UACC-62 melanoma is 94.3%; in the experiment with LOX IMVI melanoma, 96.6%; in the experiment on SK-MEL-28 melanoma, 112%; in the experiment with SK-MEL-2 melanoma it was 105%; in the experiment on EKVX NSCLC, 99.3%; in the experiment on SN12C renal it was 110%. Also, the growth in the experiment on UO-31 renal was 79.2%; with TK-10 renal, 140%; with ACHN renal it was 89.6%; in the experiment with CAKI-1 renal, 96.2%; with A498 renal, 89%; with CCRF-CEM leukemia, 93.4%. Moreover, in the experiment with MOLT-4 leukemia, the growth is 99.4%.
In the case of `CC(=O)OC/C(C)=C\CC(C)COC(C)=O` (centres undefined), the growth in the experiment with HCT-15 colon is 98.8%; in the experiment on HT29 colon it was 113%; in the experiment on SNB-75 CNS, 81.5%; in the experiment with SNB-19 CNS, 94.9%; with PC-3 prostate, 93.9%; in the experiment on SK-MEL-5 melanoma, 104%. Also, the growth is 101% with UACC-62 melanoma; 98.8% in the experiment with LOX IMVI melanoma; 94.6% with SK-MEL-28 melanoma; 113% in the experiment with SK-MEL-2 melanoma; 87.7% in the experiment with UO-31 renal; 112% in the experiment with TK-10 renal. In addition, the growth is 96.3% with CAKI-1 renal, 95.7% in the experiment with A498 renal, 96.9% with CCRF-CEM leukemia and 111% with MOLT-4 leukemia.
